Bioassay records deposited in PubChem BioAssay by National Center for Advancing Translational Sciences (NCATS).
An excerpt weighted towards active compounds, which were near 19% of everything screened.
HT1080-NT tox – kills 2HG-producing HT-1080-NT fibrosarcoma cells; Potency, µM (doses to about 46.1 µM), for inactives: top-dose activity, negative = less viability, actives largely listed as cytotoxic; HT-1080-NT fibrosarcoma viability, CellTiter-Glo ATP luminescence, 48 h; AID 686970; hit rate 1.6% among 360,000;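 further: NT is the 2HG producing partner of a matched IDH1 knockdown line; potency means the concentration at half of the fitted maximal effect; 0% = DMSO-treated cells and -100% = media-only wells without cells; nearly all actives have a fitted effect of over 55% in size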
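A 48-hour cytotoxicity screen used HT-1080-NT cells plated 2 hours before compound delivery. ATP-based CellTiter-Glo luminescence measured viability, normalized to DMSO and no-cell controls.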
TDP1 cell CPT – growth inhibition of DT40 Tdp1-/-;hTDP1 cells with camptothecin (screen for TDP1 inhibitors). Potency, µM (highest dose often 46.2 µM), for the others: at the highest dose activity change, negative = growth inhibition, actives largely listed as inhibitors. AID 686979. chicken DT40 Tdp1-/-;hTDP1 cells + 20 nM CPT, ATP luminescence, 48 h. hit rate 12% among 420,000; further: potency means the concentration at half of the fitted maximal effect; nearly all actives have a fitted effect of over 55% in size
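Cell growth measured by CellTiter-Glo luminescence after a minimum 48 h, 37 C compound exposure with 20 nM CPT in Tdp1-knockout DT40 cells stably expressing hTDP1, seeded 400/well; qHTS titration format.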
HT1080 IDH1KD tx – toxicity to HT-1080 IDH1 knockdown cells (counter line). hit rate 2% among 360,000. HT-1080 IDH1 knockdown viability, ATP luminescence, 48 h. Potency, µM (doses to about 46.1 µM), for inactives: at the highest dose activity, negative = toxicity, usual class: cytotoxic;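 further: potency means the concentration at half of the fitted maximal effect; 0% = DMSO wells and -100% = cell-free medium wells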
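Cytotoxicity counter-line: IDH1KD HT-1080, 48 h, CellTiter-Glo. Curves classed by r2, magnitude and activity.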
IL-1B inflam inh – inflammasome signaling inhibition, IL-1 beta readout. THP-1 LPS/ATP IL-1B secretion, AlphaLISA, 16 h; active compounds read low. hit rate 4.7% among 360,000. activity change, % at 57.5 µM; in the data active means activity change below about -50%; inconclusive means mostly about -30% to -49%
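THP-1 cells pretreated 1 hr with compounds (up to 57.5 uM final), then stimulated with LPS (250 ng/mL final) plus ATP (1.25 mM final); secreted IL-1B measured by AlphaLISA after 16 hr, decreased signal indicating inhibition.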
DT40 TDP1 no CPT – qHTS for Inhibitors of human tyrosyl-DNA phosphodiesterase 1 (TDP1): qHTS in cells in absence of CPT. AID 686978, 2013. Potency, µM (series often up to 46.2 µM), for inactives: top-dose activity change, negative = growth inhibition, usual class: inhibitors. DT40 Tdp1-/- hTDP1 cells, no CPT, ATP luminescence, 48 h. hit rate 15% among 420,000; further: potency means the concentration at half of the fitted maximal effect; nearly all actives have a fitted effect of over 55% in size
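Growth kinetics read by CellTiter-Glo luminescence after ≥48 hr at 37 °C. Cells: DT40 Tdp1-/- stably carrying human TDP1, 400 per well, compound exposure in the absence of CPT (DMSO vehicle).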
* = called active by the depositor; [ ] = another dose, or the depositor's remark. Unless noted, the call rests on the fitted dose curve; in most records, active means well fitted curve in the direction sought with a large enough effect; inconclusive means small, poorly fitted or top-dose-only effect, or another doubt; inactive means no such curve, though single readings can be large; an effect the other way counts as inactive or inconclusive. Unless noted, on the % scale 0 is the no-effect control and ±100 the full control effect.

What do the screens show for `CCOn1c(=O)c(-c2ccc(Br)cc2)[n+]([O-])c2ccccc21`?
HT1080-NT tox: 10%; TDP1 cell CPT: 5%; HT1080 IDH1KD tx: 19%; IL-1B inflam inh: 0; DT40 TDP1 no CPT: 0%

Results for Cc1ccc(CNC(=O)C(=O)NCC(c2cccs2)S(=O)(=O)c2ccccc2)cc1 (centres undefined) ?
TDP1 cell CPT: -2%; DT40 TDP1 no CPT: 4%

What do the screens show for `Cn1c(C(C#N)C(=O)c2sc3ccccc3c2Cl)nc2ccccc21` (centres undefined)?
HT1080-NT tox: inconclusive; TDP1 cell CPT: inconclusive; HT1080 IDH1KD tx: inconclusive; IL-1B inflam inh: -21; DT40 TDP1 no CPT: 16µM*

How did COc1ccc(CNC(=O)Nc2cccc3ccccc23)cc1 do in these assays?
HT1080-NT tox: -2%; TDP1 cell CPT: -13%; HT1080 IDH1KD tx: 0%; IL-1B inflam inh: 6; DT40 TDP1 no CPT: 1%

How did O=C(Oc1cccc(/C=N/Nc2nc(Nc3ccccc3)nc(N3CCOCC3)n2)c1)c1ccco1 do in these assays?
HT1080-NT tox: -28%; TDP1 cell CPT: 21µM*; HT1080 IDH1KD tx: inconclusive; IL-1B inflam inh: 1; DT40 TDP1 no CPT: 23µM*

Results for CC(=O)NCCn1c(SCc2ccc(C)cc2C)nc2ccccc2c1=O ?
HT1080-NT tox: -10%; TDP1 cell CPT: 10µM*; HT1080 IDH1KD tx: -19%; IL-1B inflam inh: -7; DT40 TDP1 no CPT: 8.2µM*

What do the screens show for `COC(=O)C1(CC2CC(c3ccc(Cl)cc3)=NO2)CCN(C(=O)OC(C)(C)C)CC1` (centres undefined)?
HT1080-NT tox: 1%; TDP1 cell CPT: 26µM*; HT1080 IDH1KD tx: -1%; IL-1B inflam inh: -1; DT40 TDP1 no CPT: 21µM*

How did CC1=Nc2cc(C(=O)NCCCOC(C)C)ccc2Sc2ccccc21 do in these assays?
HT1080-NT tox: inconclusive; TDP1 cell CPT: 16µM*; HT1080 IDH1KD tx: 8.2µM*; IL-1B inflam inh: 13; DT40 TDP1 no CPT: 21µM*

What do the screens show for `O=C(Cn1nc(C(=O)O)c2ccccc2c1=O)Nc1ccc(Cl)c(S(=O)(=O)N2CCOCC2)c1`?
HT1080-NT tox: -1%; TDP1 cell CPT: -25%; HT1080 IDH1KD tx: -13%; IL-1B inflam inh: -2; DT40 TDP1 no CPT: -18%

What do the screens show for `CCOc1ccc(/C=C/c2nc(C#N)c(NCCCN(C)C)o2)cc1`?
HT1080-NT tox: inconclusive; TDP1 cell CPT: 21µM*; HT1080 IDH1KD tx: inconclusive; IL-1B inflam inh: -76*; DT40 TDP1 no CPT: inconclusive

What do the screens show for `NC(=O)c1ccc(SCC(=O)OCC(=O)N2CCN(C(=O)c3ccco3)CC2)c([N+](=O)[O-])c1`?
HT1080-NT tox: 10%; TDP1 cell CPT: 5%; HT1080 IDH1KD tx: 10%; IL-1B inflam inh: 13; DT40 TDP1 no CPT: 15%

What do the screens show for `CCOC(=O)COc1ccc(C(=O)c2ccccc2)c(O)c1`?
HT1080-NT tox: 6%; TDP1 cell CPT: 1%; HT1080 IDH1KD tx: 11%; IL-1B inflam inh: 17; DT40 TDP1 no CPT: -11%

What do the screens show for `CS(=O)(=O)c1nc(-c2ccccc2)cc(-c2ccccc2)c1C#N`?
HT1080-NT tox: 23µM*; TDP1 cell CPT: 1.5µM*; HT1080 IDH1KD tx: inconclusive; IL-1B inflam inh: -56*; DT40 TDP1 no CPT: 2.9µM*

What do the screens show for `O=C(Nc1ccc(Cl)cc1)Nc1nnc(SCc2ccccc2)s1`?
HT1080-NT tox: 12%; TDP1 cell CPT: inconclusive; HT1080 IDH1KD tx: 10%; IL-1B inflam inh: -17; DT40 TDP1 no CPT: inconclusive

What do the screens show for `CN(C(=O)c1ccc(NC(=O)Cc2cccc(NC(=O)C3CCN(C(=O)C4CCCC4)CC3)c2)cc1)C1CC1`?
HT1080-NT tox: -4%; TDP1 cell CPT: 2%; HT1080 IDH1KD tx: -4%; IL-1B inflam inh: -27; DT40 TDP1 no CPT: inconclusive

Results for COC(=O)c1[nH]c2ccccc2c1NC(=O)CN1CCCCCC1 ?
HT1080-NT tox: -4%; TDP1 cell CPT: inconclusive; HT1080 IDH1KD tx: -1%; IL-1B inflam inh: 15; DT40 TDP1 no CPT: inconclusive

What do the screens show for `CC1CN(Cc2ccccc2Cl)CC(C)O1` (centres undefined)?
HT1080-NT tox: 15%; TDP1 cell CPT: -16%; HT1080 IDH1KD tx: 18%; IL-1B inflam inh: 25; DT40 TDP1 no CPT: -22%

How did COc1ccc(C(=O)N2CCCC(CCC(=O)NCc3ccc(F)c(F)c3)C2)cc1F (centres undefined) do in these assays?
HT1080-NT tox: -3%; TDP1 cell CPT: inconclusive; HT1080 IDH1KD tx: 0%; IL-1B inflam inh: -4; DT40 TDP1 no CPT: inconclusive

What do the screens show for `CCc1ccc(NC(=O)CSc2nc3nc(C)cc(C)n3n2)cc1`?
HT1080-NT tox: -1%; TDP1 cell CPT: inconclusive; HT1080 IDH1KD tx: -4%; IL-1B inflam inh: 70; DT40 TDP1 no CPT: inconclusive

How did CCNc1nc(NCC)nc(N(C#N)CCOc2ccccc2)n1 do in these assays?
HT1080-NT tox: 1%; TDP1 cell CPT: inconclusive; HT1080 IDH1KD tx: -4%; IL-1B inflam inh: -6; DT40 TDP1 no CPT: -6%

How did O=C1c2ccsc2SCCN1Cc1c(Cl)cccc1Cl do in these assays?
HT1080-NT tox: -4%; TDP1 cell CPT: -12%; HT1080 IDH1KD tx: -5%; IL-1B inflam inh: 16; DT40 TDP1 no CPT: -17%

Results for OC[C@@H]1CN(Cc2ccc(Cl)cc2)C[C@H](n2cnc3c(NCc4ccc(F)cc4)ncnc32)O1 ?
HT1080-NT tox: inconclusive; TDP1 cell CPT: 18µM*; HT1080 IDH1KD tx: inconclusive; IL-1B inflam inh: -5; DT40 TDP1 no CPT: 18µM*

Results for COc1ccc(CCNC(=O)c2ccc(Cl)cc2)cc1 ?
HT1080-NT tox: 13%; TDP1 cell CPT: inconclusive; HT1080 IDH1KD tx: 2%; IL-1B inflam inh: 13; DT40 TDP1 no CPT: -8%

How did CN=C1S/C(=C\c2ccc(N3CCCC3)c(F)c2)C(=O)N1C do in these assays?
HT1080-NT tox: 4%; TDP1 cell CPT: inconclusive; HT1080 IDH1KD tx: -9%; IL-1B inflam inh: -28; DT40 TDP1 no CPT: inconclusive

What do the screens show for `O=C(O)C1CC[C@@](C(=O)O)(c2ccccc2)c2ccccc21` (some centres undefined)?
TDP1 cell CPT: 11%[9.04 µM]; DT40 TDP1 no CPT: 11%[9.04 µM]

How did COc1ccc(CCNC(=O)c2ccc3c(c2)N(Cc2ccc(F)cc2)C(=O)CS3)cc1OC do in these assays?
TDP1 cell CPT: 15µM*; DT40 TDP1 no CPT: 16µM*

How did Cc1cc(C)n(CC(O)Cn2c3ccccc3c3ccccc32)c(=O)n1 (centres undefined) do in these assays?
HT1080-NT tox: 4%; TDP1 cell CPT: -29%; HT1080 IDH1KD tx: -19%; IL-1B inflam inh: inconclusive; DT40 TDP1 no CPT: inconclusive

What do the screens show for `COc1cc(OC)c(OC)cc1/C=N/N(C)c1ccccc1`?
HT1080-NT tox: -19%; TDP1 cell CPT: -21%; HT1080 IDH1KD tx: -20%; IL-1B inflam inh: -62*; DT40 TDP1 no CPT: -25%
